# Where two headings read alike, the source gives them in different places.
# Columns and labels:
# Parameters in all cases: species or system human, MV4-11 + K-562 + COLO205 + SK-N-BE2 + OVCAR-8
# ABL2 = conditions: read-out: apparent Kd, compound concentrations: 100 nM and 1000 nM (sheet 'Samples'), n = 1
# FYN = conditions: read-out: apparent Kd, compound concentrations: 100 nM and 1000 nM (sheet 'Samples'), n = 1
# GAK = conditions: read-out: apparent Kd; compound concentrations: 100 nM and 1000 nM (sheet 'Samples'), CATDS: 7.8355019854230004E-2; n = 1
# LCK = conditions: read-out: apparent Kd; compound concentrations: 100 nM and 1000 nM (sheet 'Samples'), CATDS: 4.6764709487854099E-2; n = 1
# RIPK3 = conditions: read-out: apparent Kd, compound concentrations: 100 nM and 1000 nM (sheet 'Samples'), n = 1
# TNK1 = conditions: read-out: apparent Kd; compound concentrations: 100 nM and 1000 nM (sheet 'Samples'), CATDS: 7.10025614221442E-2; n = 1
# YES1 = conditions: read-out: apparent Kd, compound concentrations: 100 nM and 1000 nM (sheet 'Samples'), n = 1
# CSNK2A1;CSNK2A3 = conditions: read-out: apparent Kd; compound concentrations: 100 nM and 1000 nM (sheet 'Samples'), CATDS: 2.30931474147829E-2; n = 1
# HCK = conditions: read-out: apparent Kd, compound concentrations: 100 nM and 1000 nM (sheet 'Samples'), n = 1
# PTK6 = conditions: read-out: apparent Kd; compound concentrations: 100 nM and 1000 nM (sheet 'Samples'), CATDS: 5.1044813253260601E-2; n = 1
# RIPK2 = conditions: read-out: apparent Kd, compound concentrations: 100 nM and 1000 nM (sheet 'Samples'), n = 1
# ACOX1 = conditions: read-out: apparent Kd, n = 1
smiles,measurement,setting,value
CC(=O)N1CCN(c2ccc(Nc3nccc(-c4sc(C(C)C)nc4-c4cccc(NS(=O)(=O)c5cccc(Cl)c5)c4)n3)cn2)CC1 [GSK1660437A],potency estimated from few doses,ABL2; CATDS: 7.86907844661483E-2,351 nM
same,potency estimated from few doses,FYN; CATDS: 4.41921751489057E-2,1120 nM
same,potency estimated from few doses,GAK,353 nM
same,potency estimated from few doses,LCK,973 nM
same,potency estimated from few doses,RIPK3; CATDS: 3.6291204942441098E-2,2010 nM
same,potency estimated from few doses,TNK1,418 nM
same,potency estimated from few doses,YES1; CATDS: 4.9089753875203201E-2,868 nM
O=S(=O)(CCOCc1ccc(-c2ccc3ncnc(Nc4ccc(OCc5cccc(F)c5)c(Cl)c4)c3c2)o1)c1ccccc1 [GW615311X],potency estimated from few doses,CSNK2A1;CSNK2A3,2130 nM
same,potency estimated from few doses,FYN; CATDS: 3.12916843215739E-2,1080 nM
Cc1cc(O)cc(C)c1/C=C/c1cncc(-c2nn[nH]n2)c1.Cl [GW441806A],potency estimated from few doses,ABL2; CATDS: 4.9411968087492097E-2,1050 nM
same,potency estimated from few doses,HCK; CATDS: 5.4045361972082297E-2,799 nM
same,potency estimated from few doses,PTK6,947 nM
same,potency estimated from few doses,RIPK2; CATDS: 0.246510095033628,18 nM
same,potency estimated from few doses,RIPK3; CATDS: 4.07522630784811E-2,2090 nM
COc1cccc(C2=C(c3cn(C)c4c(C)cccc34)C(=O)NC2=O)c1 [RO3301012-000],potency estimated from few doses,"ACOX1; compound concentrations: 100 nM and 1000 nM (sheet 'Samples'), CATDS: 0.48882093351054501",97.9 nM
same,potency estimated from few doses,RIPK2; CATDS: 0.14252909212912099,770 nM
CCCN1CCC(Oc2cc(Nc3nc(Nc4cccc(F)c4C(N)=O)c4cc[nH]c4n3)c(OC)cc2Cl)CC1 [GSK1713088A],potency estimated from few doses,"ACOX1; compound concentrations: 100 nM and 1000 nM (sheet 'Samples'), CATDS: 0.172971631917821",2220 nM
COc1cc2ncn(-c3cc(OCc4sccc4Cl)c(C(N)=O)s3)c2cc1OC [GSK448459A],potency estimated from few doses,ACOX1; compound concentrations:100 nM and 1000 nM (sheet 'Samples'),1270 nM
Cc1ccc(NC(=O)Nc2ccccc2)cc1-c1ccc(C(=O)Nc2ccncc2)cc1 [GSK1398471A],potency estimated from few doses,HCK; CATDS: 0.185556916463613,507 nM
same,potency estimated from few doses,RIPK2; CATDS: 0.252300510926462,310 nM
same,potency estimated from few doses,RIPK3; CATDS: 0.107109560808048,1620 nM
same,potency estimated from few doses,YES1; CATDS: 0.19959075009265401,448 nM
O=C1Nc2ccc(F)cc2/C1=C/c1ccc[nH]1 [RO0272148-000],potency estimated from few doses,"ACOX1; compound concentrations: 100 nM and 1000 nM (sheet 'Samples'), CATDS: 0.35170736518262402",1160 nM
Clc1ccc(-c2nn3ncccc3c2-c2ccnc(Nc3ccccc3)n2)cc1 [GW829055X],potency estimated from few doses,HCK; CATDS: 3.5992477058575501E-2,1500 nM
Cn1cc(C2=C(c3cccc([N+](=O)[O-])c3)C(=O)NC2=O)c2ccccc21 [RO0317474-000],potency estimated from few doses,"ACOX1; compound concentrations: 100 nM and 1000 nM (sheet 'Samples'), CATDS: 0.177541909552099",937 nM
Cl.Fc1cccc(COc2ccc(Nc3ncnc4cc(-c5ccc[nH]5)sc34)cc2Cl)c1 [GW693881A],potency estimated from few doses,"ACOX1; compound concentrations: 100 nM and 1000 nM (sheet 'Samples'), CATDS: 0.17026663208719101",1170 nM
